Source: PubChem (National Center for Advancing Translational Sciences (NCATS))
Only some compounds are listed: those with a hit (about 6.1% of all), similar ones and a draw of the others.
D1 PAM: enhances dopamine response at the human D1 receptor; 0.036% of 360,000 active; potentiation, % at 10 µM; HEK293 TREx D1 cells, calcium flux, dopamine EC20 potentiation; P21728; AID 504651; in the data active means potentiation above about 30%; further: 0% is about no effect
Target sequence (P21728 whole entry, looked up): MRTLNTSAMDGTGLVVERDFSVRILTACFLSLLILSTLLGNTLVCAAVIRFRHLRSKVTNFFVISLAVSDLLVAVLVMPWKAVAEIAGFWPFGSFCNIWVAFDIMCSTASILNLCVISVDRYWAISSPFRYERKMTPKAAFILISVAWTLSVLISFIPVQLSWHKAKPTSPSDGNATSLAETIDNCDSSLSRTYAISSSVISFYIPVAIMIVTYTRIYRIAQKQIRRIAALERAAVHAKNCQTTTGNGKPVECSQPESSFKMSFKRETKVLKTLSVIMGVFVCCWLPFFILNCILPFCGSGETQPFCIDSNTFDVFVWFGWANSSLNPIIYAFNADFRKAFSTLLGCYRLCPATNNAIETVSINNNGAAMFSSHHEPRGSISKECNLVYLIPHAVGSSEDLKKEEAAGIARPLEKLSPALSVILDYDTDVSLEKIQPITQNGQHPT
D1 ag: activates the human D1 dopamine receptor | 1% of 360,000 active | HEK293 T-REx D1 cells, calcium flux, agonist mode | AID 504660 | activation, % at 2 µM | P21728; in the data active means activation above about 30%; further: 0% is about no effect
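Inducible HEK293 T-REx D1 cells, force-coupled to calcium signalling, were plated at 4000 cells/well with tetracycline and held overnight at 30 C. After no-wash calcium dye loading, compound-evoked calcium rise over 180 s flagged agonists.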
DRD3 antagonist: D3 dopamine receptor (human) antagonism; P35462; D3R cells, DiscoveRx beta-arrestin luminescence, antagonist mode; stronger effect = lower value; max response, negative = inhibition, %; 2.5% of 360,000 active; in the data active means max response below about -50%; inconclusive means no clear call, values can overlap the other calls; further: on the % scale 0 is the no-effect control and ±100 the full control effect
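Cells plated overnight at 1500 cells/well, then exposed to library compounds with dopamine controls for 90 minutes at 37 degrees C. DiscoveRx reagent added for 30–60 minutes at room temperature; luminescence read, quantitative HTS format.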
D3 ag: activates the human D3 dopamine receptor | D3R DiscoveRx beta-arrestin cells, luminescence, 90 min | AID 652048 | max activation, % | 0.58% of 410,000 active | P35462; in the data active means max activation above about 30%; further: 0% is about no effect
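Cells at 1500/well, incubated overnight, then treated with pinned compounds (dopamine as control) for 90 min at 37 degrees C. DiscoveRx reagent added for 30 - 60 minutes at room temperature; luminescence read.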
D1 antag: human D1 dopamine receptor antagonism | P21728 | HEK293 TREx D1 cells, calcium flux, dopamine EC80; stronger effect = lower value | activity change, negative = inhibition, % at 10 µM | 3.2% of 360,000 active | AID 504652; in the data active means activity change below about -30%; further: on the % scale 0 is the no-effect control and ±100 the full control effect
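HEK293 T-REx cells expressing inducible, force-coupled D1 receptor; no-wash Ca dye, 30–90 min RT. Cmpd → 180 s read at 1 Hz → EC80 DA → 180 s read.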
* marks the source's active call; other numbers are inactive results; ? = inconclusive; / = no result given.

SMILES | D1 PAM | D1 ag | DRD3 antagonist | D3 ag | D1 antag
Cc1cc(=O)oc2cc(OCC(O)CN3CCN(c4ccccc4)CC3)ccc12 (centres undefined) | -2.9 | 1.1 | 0.0 | 37.1* | -14.3
O=C(CSc1ccc(Cl)cc1)NC(=O)NCc1ccco1 | -2.2 | 2.8 | 2.6 | 5.8 | 12.0
COc1ccccc1C(=O)Nc1cccc(C(=O)OCc2cc(=O)n3nc(C4CC4)sc3n2)c1 | 0.1 | 0.8 | / | -4.5 | 1.4
Nc1nonc1C(=O)NCCNCc1ccccc1F | -1.9 | -1.6 | / | -4.0 | -3.1
Cc1cccc(-n2c(=O)[nH]c3c(C(N)=O)nc(CC(C)C)nc32)c1 | -9.2 | 1.8 | 0.0 | 5.3 | -35.8*
Cc1ccc2nc(/C(C#N)=C\c3ccc(N4CCOCC4)o3)[nH]c2c1 | -3.1 | 8.0 | 0.0 | 3.3 | -2.0
O=C(Nc1ccc(Cc2ccncc2)cc1)c1cccc([N+](=O)[O-])c1 | -3.5 | 23.4 | ? | -1.8 | -6.8
Cc1ccc2oc(=O)cc(CN3CCCCC3)c2c1 | -6.2 | -0.3 | 5.4 | -4.2 | 8.8
CN1CCN(C(c2ccccn2)c2cc(Cl)c3cccnc3c2O)CC1 (centres undefined) | 5.8 | 5.2 | -125.9* | -18.2 | 3.2
CC(C)CSc1ccccc1NC(=O)c1sc2nc(-c3ccncc3)ccc2c1N | -3.4 | 7.3 | / | -3.7 | -31.4*
CCOc1ccc(-c2c(C(=O)N/N=C/c3ccc(C)o3)nnn2-c2nonc2N)cc1 | -0.8 | -0.4 | -11.7 | 3.8 | -8.5
CCCOc1cc(N(CC)CC)ccc1/C=C(/C#N)c1nc2ccc(C)cc2[nH]1 | 19.1 | -1.6 | -24.3 | -9.4 | 5.7
Cc1ccc(C(=O)CCC(=O)OCC(=O)Nc2nnc(-c3ccccc3)o2)cc1 | -1.6 | 4.5 | 12.7 | -4.7 | -50.0*
CC1=NN(c2ccccc2)C(=O)/C1=C\C=C1/N(C)c2ccccc2C1(C)C | -3.0 | 68.0* | -26.0 | -18.7 | -18.8
CC(C)C(=O)Nc1ccc(S(=O)(=O)Nc2nccc(/C=C/c3ccccc3)n2)cc1 | 6.7 | 2.3 | 1.4 | 4.5 | 5.8
CCOC(=O)C1=C(N)n2c(s/c(=C/c3ccco3)c2=O)=C(C(=O)OC)C1c1ccco1 (centres undefined) | 2.5 | 50.3* | -30.0 | -6.8 | -1.0
Cc1cc(OCC(=O)NCc2cccnc2)c2c(C)c(C)c(=O)oc2c1 | -0.5 | 2.1 | 13.9 | 4.6 | -5.7
Nc1ncnc2c1ncn2[C@@H]1O[C@H](CNCc2ccc(-c3cc(C(F)(F)F)ccc3Cl)o2)[C@@H](O)[C@H]1O | / | / | -75.8* | -74.7 | /
CCc1ccc(NC(=O)CSCc2nc(N)nc(Nc3ccccc3CC)n2)cc1 | -0.5 | -1.2 | -16.9 | 2.4 | -36.3*
Cc1cc(OC(C)C(=O)Nc2c(C(=O)c3ccc(F)cc3)oc3ccccc23)ccc1Cl (centres undefined) | -0.7 | 0.6 | / | 2.5 | -4.1
Cc1cc(/C=N/NC(=O)C(O)(c2ccccc2)c2ccccc2)c(C)n1-c1cccc(C(=O)O)c1 | -4.8 | 2.1 | 0.9 | -16.6 | -30.7*
CCN(CC)c1ccc2cc(C(C)=O)c(=O)oc2c1 | -0.5 | 145.9* | 0.6 | -6.9 | 7.4
COc1cccc(NC(=O)CSc2nnc(NC(=O)C3CC3)s2)c1 | -4.7 | 1.8 | -57.4* | 0.5 | 0.3
COc1ccc(N(C)S(=O)(=O)c2cccc3cccnc23)c(OC)c1 | -6.1 | 0.8 | 33.8 | 30.7* | -14.8
COc1ccc(-n2nc(C(=O)N3CCCCC3)c3c4ccccc4n(C)c3c2=O)cc1Cl | -0.9 | 2.2 | / | -9.7 | -0.1
SMILES | D1 PAM | D1 ag | DRD3 antagonist | D3 ag | D1 antag
CCOCCCn1c(=N)c(S(=O)(=O)c2ccc(C)cc2)cc2c(=O)n3cccc(C)c3nc21 | 2.1 | -1.2 | / | 8.7 | -6.2
CCOCCc1nn2c(=O)cc(COC(=O)c3cccc(C)c3)nc2s1 | -3.4 | 2.8 | / | 5.5 | 2.3
CCc1cccc(CC)c1NC(=O)CN1CCN(c2ccccc2)CC1 | 6.5 | 3.2 | -76.1* | -9.7 | 0.2
CN1CCn2cnc(C(=O)N[C@@H](Cc3ccccc3)C(=O)OC(C)(C)C)c2C1=O | / | / | -2.8 | 0.1 | /
C=CCc1ccc(OCC(O)CN2CCN(Cc3ccc(Cl)cc3)CC2)c(OC)c1 (centres undefined) | -10.8 | 42.6* | -73.4* | -6.2 | -13.8
Cc1ccc2nsnc2c1NC(=O)CCc1ccccc1 | -3.1 | 2.4 | 10.9 | 12.3 | -19.1
CCOC(=O)C(CC)n1cnc2c(cnn2-c2ccc(Cl)cc2)c1=O (centres undefined) | -3.5 | 10.5 | 69.8 | 3.7 | -32.4*
COc1cc(S(=O)(=O)N2CCN(Cc3cccs3)CC2)ccc1NC(C)=O | / | 4.2 | 20.1 | 4.1 | -9.6
O=C(c1ccccc1)N1CCN(C(=O)c2ccccc2)C1c1ccccc1 | 2.8 | 0.3 | -51.0* | -5.7 | -3.3
Cc1cc(/C=N/NC(N)=S)c(C)n1-c1ccc(Cl)cc1 | -5.0 | 4.7 | -57.6* | -10.9 | -51.8*
O=C(O)c1c(-c2ccccc2)oc2ccc(OCc3c(F)cccc3Cl)cc12 | 0.8 | 36.2* | / | 0.7 | 0.5
CCCNC(=O)Cn1c(=O)/c(=C\c2ccc(-c3ccc([N+](=O)[O-])cc3)o2)s/c1=C\C(=O)C(C)(C)C | -7.0 | 283.4* | 45.4 | 3.3 | -83.4*
CN1CCC(N(C)S(=O)(=O)c2ccc(NC(=O)COc3ccc(Br)cc3Cl)cc2)CC1 | -15.7 | 30.6* | -17.7 | -17.4 | -44.4*
CC(C)n1cnc2c(NCc3ccccc3)cc(N[C@H](C)CO)cc21 | / | / | ? | -11.1 | /
O=C(NCCCN1C(=O)c2ccccc2C1=O)OCc1ccccc1 | / | / | -9.9 | 0.1 | /
CCOc1ccc(OCC)c(NS(=O)(=O)c2c(C)[nH]c(=O)[nH]c2=O)c1 | 0.9 | 3.7 | / | -6.7 | -2.4
CCOc1ccc(Sc2cc(C(=O)NCc3ccccc3Cl)c3ccccc3n2)cc1 | -2.5 | 3.9 | / | 0.5 | -36.5*
Cc1cc(C)c2ccc3c(C)c(C)nc3c2[nH]1 | -4.2 | 5.0 | -12.5 | 2.2 | -46.7*
CCCCn1c(-c2ccccc2C)nc2cc3[nH]c(=O)c(C(C)C)nc3cc21 | 1.1 | -0.7 | -63.8* | 0.0 | 7.4
CCOC(=O)C(C)On1c(-c2ccccc2)nc2ccc([N+](=O)[O-])cc21 (centres undefined) | -3.8 | 1.3 | -2.0 | -5.3 | -25.7
COc1cccc(-c2cc(C(=O)NCc3ccco3)no2)c1 | -5.0 | 0.6 | -11.1 | -7.3 | -8.5
Cc1noc(/C=C/Nc2ccc(F)cc2F)c1[N+](=O)[O-] | -6.0 | 12.1 | -12.8 | -0.4 | -29.9
O=C(O)/C(=C\C(=O)c1ccccc1)Nc1ccccc1 | -3.0 | 3.5 | / | / | 3.7
CCN1CCCC1CN(Cc1cc2ccc(C)cc2[nH]c1=O)C(=S)Nc1ccccc1OC (centres undefined) | 11.9 | -1.1 | ? | -3.6 | -1.1
Cc1cc(C)c2c(=O)cc(C(=O)NCc3ccccc3)oc2c1 | -6.4 | 6.9 | -52.8* | -45.6 | 1.7
CC(C)NC(=O)NC(=O)COC(=O)/C=C/c1ccc2c(c1)OCO2 | -0.7 | 1.1 | 1.3 | -0.6 | -30.4*
FC(F)(F)c1cccc(N2CCN(Cc3cccnc3)CC2)c1 | 0.1 | 1.6 | -73.7* | -9.4 | 2.3
Cc1ccc(NC(=O)NNC(=O)COc2ccc3ccccc3c2)cc1 | -4.6 | 0.5 | -9.9 | -3.6 | 2.1
